Measured values from article PMC12431657, “Discovery and mechanistic insights of dibenzoylmethane as a broad spectrum inhibitor of coronavirus” (PLOS Pathogens, 2025).
Where a name gives a salt, the structure may show the parent alone. Read-outs that look alike come from different tables or passages of the source. Among all 3,300 compounds or so, about 95 (3%) showed an effect of 50% or more. The entries come from a sample that favours strong results as a whole.

Tested on: HCoV-229E
Set-up: species or system Huh-7; HTS, protection from HCoV-229E induced cell death, luminescent cell viability (CellCounting-Lite 2.0), inhibition rate
Conditions: 24 h post infection, 1 h compound pre-incubation, 10 µM, inhibitor

| SMILES | 229E Inhibition rate [%] | 229E Inhibition rate (229E Inhibition rate, 24 h) [%] |
| --- | --- | --- |
| CC(=O)c1ccc(O)c(O)c1 [3',4'-Dihydroxyacetophenone] | 12.4 |  |
| CC1=C\[C@@H](O)CC(=O)Cc2nc(co2)C(=O)N2CCC=C2C(=O)O[C@H](C(C)C)[C@H](C)/C=C/C(=O)NC\C=C\1 [Virginiamycin M1] | 36.6 |  |
| O=c1ccc2ccc(O)cc2o1 [Umbelliferone] | 54.3 |  |
| Cc1ccc(C(=O)O)cc1C [3,4-Dimethylbenzoic acid] | 23.9 |  |
| COc1cc(C(=O)O)ccc1O [Vanillic acid] | 50 |  |
| CCCCCCCCC[C@H](O)CC(=O)CCc1ccc(O)c(OC)c1 [10-Gingerol] | 32.3 |  |
| O=Cc1cccs1 [2-Thiophenecarboxaldehyde] | 6.5 |  |
| N[C@@H](Cc1ccc(O)c([N+](=O)[O-])c1)C(=O)O [3-Nitro-L-tyrosine] | 8 |  |
| CC1(C)CCC[C@]2(C)[C@H]3CCO[C@]3(C)CC[C@@H]12 [Ambroxide] | 53.4 |  |
| CC(C)=CCc1c2ccoc2c(O)c2oc(=O)ccc12 [Alloimperatorin] | 0 |  |
| C=C(C)[C@H](CC=C(C)C)Cc1c(O)cc(OC)c2c1O[C@H](c1ccc(O)cc1OC)CC2=O [(2S)-2'-Methoxykurarinone] | 62.1 |  |
| O=C1c2c(O)cc(O)cc2O[C@H](c2ccc(O)cc2)[C@H]1O [Dihydrokaempferol] | 9.9 |  |
| C[C@H](O)[C@H](O)C1=Nc2c(nc(N)[nH]c2=O)NC1 [7,8-Dihydro-L-biopterin] | 24.5 |  |
| C[C@H](CCC(=O)O)[C@H]1CC[C@H]2[C@@H]3C(=O)C[C@@H]4C[C@H](O)CC[C@]4(C)[C@H]3CC[C@]12C [7-Ketolithocholic acid] | 20.5 |  |
| O=C(O)c1ccc(O)c(O)c1O [2,3,4-Trihydroxybenzoic acid] | 18 |  |
| CC(=O)OC/C1=C\[C@H]2[C@@H](OC(=O)/C=C/c3ccccc3)[C@@H](C)C[C@]2(OC(C)=O)C(=O)/C(C)=C/[C@@H]2[C@H](CC1)C2(C)C [Euphorbia factor L7a] | 90.9 |  |
| C[C@@H]1O[C@@H](O[C@H]2[C@H](Oc3cc(O)c4c(=O)cc(-c5ccc(O)cc5)oc4c3)O[C@H](CO[C@@H]3O[C@H](CO)[C@@H](O)[C@H](O)[C@H]3O)[C@@H](O)[C@@H]2O)[C@H](O)[C@H](O)[C@H]1O [Apigenin-7-O-(2G-rhamnosyl)gentiobioside] | 22.2 |  |
| O=C1C=CCO1 [2(5H)-Furanone] | 8.7 |  |
| C/C=C(/C)C(=O)O[C@@H]1c2c(ccc3ccc(=O)oc23)OC(C)(C)[C@@H]1OC(=O)/C(C)=C\C [(-)-Anomalin] | 51.7 |  |
| CCC/C=C1\OC(=O)C2=C1CC[C@@H](O)[C@H]2O [Senkyunolide H] | 47.8 |  |

| SMILES | 229E Inhibition rate [%] | 229E Inhibition rate (229E Inhibition rate, 24 h) [%] |
| --- | --- | --- |
| COc1cc2c(cc1O)CCN1Cc3c(ccc(OC)c3OC)C[C@@H]21 [Corypalmine] | 8.4 |  |
| O=c1ccc2cc(O)ccc2o1 [6-Hydroxycoumarin] | 10.6 |  |
| c1cc2c(cc1O[C@H]1OC[C@H]3[C@@H]1CO[C@@H]3c1ccc3c(c1)OCO3)OCO2 [Sesamolin] | 62.2 |  |
| O=C(/C=C/c1ccc(O)c(O)c1)O[C@H]1[C@H](O)C[C@](O)(C(=O)O)C[C@H]1O [Cryptochlorogenic acid] | 7.4 |  |
| O=C1/C(=C/c2ccc(O)c(O)c2)COc2cc(O)ccc21 [Sappanone A] | 15.6 |  |
| O=c1c(O)c(-c2ccccc2)oc2cc(O)cc(O)c12 [Galangin] | 8 |  |
| CCC/C=C1\OC(=O)C2=C1CC[C@H](O)[C@H]2O [Senkyunolide I] | 43.1 |  |
| COc1cc(O)c(CC=C(C)C)c2c1C(=O)CC(c1ccc(O)cc1)O2 (stereo not drawn) [Isoxanthohumol] | 23.6 |  |
| COc1cc([C@@H]2OC[C@@H]3[C@H]2CO[C@H]3c2cc(OC)c(O)c(OC)c2)cc(OC)c1O [(-)-Syringaresinol] | 16.7 |  |
| CCCCCCC[C@H](O)CC(=O)CCc1ccc(O)c(OC)c1 [8-Gingerol] | 13.3 |  |
| COc1ccc(-c2cc(=O)c3c(O)cc(O)cc3o2)cc1-c1c(O)cc(O)c2c(=O)cc(-c3ccc(O)cc3)oc12 [Bilobetin] | 22.4 |  |
| COc1cc(-c2coc3cc4c(c(O)c3c2=O)OCO4)cc(O)c1OC [Dichotomitin] | 53.3 |  |
| c1c2c(cc3c1OCO3)-c1cc3ccc4c(c3c[n+]1CC2)OCO4 [Coptisine (chloride)] |  | 32 |
| C=C1C(=O)[C@]23[C@H](O)[C@H]1CC[C@H]2[C@@]12CO[C@]3(O)[C@@H](O)[C@@H]1C(C)(C)CC[C@@H]2O [Oridonin] | 0 |  |
| CC(C)C(O)C(=O)O (stereo not drawn) [2-Hydroxy-3-methylbutanoic acid] | 20.4 |  |
| CC(C)(O)CC[C@@H](O)[C@](C)(O)[C@H]1CC=C2C3=C(CC[C@@]21C)[C@@]1(C)C[C@H](O)[C@H](O)C[C@H]1C(=O)C3 [Podecdysone B] | 11.2 |  |
| CC(C)C[C@H](NC(=O)CN)C(=O)O [Glycyl-L-leucine] | 13.8 |  |
| C=C1C(=O)[C@@]23[C@H](O)C[C@@H]4C(C)(C)CC[C@H](O)[C@@]4(CO)[C@@H]2CC[C@@H]1[C@H]3O [Kamebakaurin] | 0 |  |
| COC(=O)c1ccc(OC)c(O)c1 [Methyl isovanillate] | 12.8 |  |
| c1cc2c(cc1[C@H]1OC[C@@H]3[C@H]1CO[C@H]3c1ccc3c(c1)OCO3)OCO2 [(-)-Asarinin] | 9.2 |  |

| SMILES | 229E Inhibition rate [%] | 229E Inhibition rate (229E Inhibition rate, 24 h) [%] |
| --- | --- | --- |
| CC1(C)CCC[C@]2(C)[C@@H](C=O)C(C=O)=CC[C@@H]12 [Polygodial] | 16.5 |  |
| CC(C)(O)[C@@H]1CC[C@](C)([C@H]2[C@@H](O)C[C@@]3(C)[C@@H]4C[C@H](O)[C@H]5C(C)(C)[C@@H](O[C@@H]6OC[C@@H](O)[C@H](O)[C@H]6O[C@@H]6O[C@H](CO)[C@@H](O)[C@H](O)[C@H]6O)CC[C@@]56C[C@@]46CC[C@]23C)O1 [Astragaloside III] | 10.8 |  |
| C=C1CC[C@H]2O[C@]2(C)CC[C@@H]2[C@@H]1CC2(C)C [Caryophyllene oxide] | 16.3 |  |
| O=C(/C=C/c1ccc(O[C@@H]2O[C@H](CO)[C@@H](O)[C@H](O)[C@H]2O[C@@H]2OC[C@](O)(CO)[C@H]2O)cc1)c1ccc(O)cc1O [Isoliquiritin apioside] | 63.8 |  |
| C[C@@H]1O[C@@H](O[C@H]2[C@H](O)[C@@H](O)[C@H](OC[C@H]3O[C@@H](OC(=O)[C@]45CCC(C)(C)C[C@H]4C4=CC[C@@H]6[C@@]7(C)CC[C@H](O[C@@H]8OC[C@H](O)[C@H](O)[C@H]8O)[C@@](C)(CO)[C@@H]7CC[C@@]6(C)[C@]4(C)CC5)[C@H](O)[C@@H](O)[C@@H]3O)O[C@@H]2CO)[C@H](O)[C@H](O)[C@H]1O [Hederacoside D] |  | 40.4 |
| COc1ccc(-c2oc3c(CC=C(C)C)c(O)cc(O)c3c(=O)c2O)cc1 [Icaritin] | 8.6 |  |
| COc1ccc(C(C)=O)cc1O [3-Hydroxy-4-methoxyacetophenone] | 50.5 |  |
| CC1(C)Oc2cc3oc(=O)ccc3cc2C[C@@H]1O [Decursinol] | 0 |  |
| C[C@H](CC[C@@H](O)C(C)(C)O)[C@H]1CC[C@@]2(C)[C@@H]3CC=C4[C@@H](CC[C@H](O[C@@H]5O[C@H](CO[C@@H]6O[C@H](CO)[C@@H](O)[C@H](O)[C@H]6O)[C@@H](O)[C@H](O)[C@H]5O)C4(C)C)[C@]3(C)[C@H](O)C[C@]12C [Mogroside II-A2] | 10 |  |
| N[C@@H](CCC(=O)O)C(=O)O [L-Glutamic acid (monosodium salt)] |  | 12 |
| OCc1ccccc1O [Salicyl alcohol] | 51.5 |  |
| Cc1cc(O[C@@H]2O[C@H](CO)[C@@H](O)[C@H](O)[C@H]2O)c2c(c1)C(=O)c1cccc(O)c1C2=O [Chrysophanein] | 51.1 |  |
| CN1CCC=C(C(=O)O)C1 [Arecaidine] |  | 7.9 |
| O=c1cc(-c2ccc(O)c(O)c2)oc2cc(O)cc(O)c12 [Luteolin] | 0 |  |
| CC(C)(O)CCc1c(O)cc(O)c2c(=O)c(O)c(-c3ccc(O)cc3)oc12 [Noricaritin] | 14.9 |  |
| O=C(/C=C/c1ccc(O)c(O)c1)O[C@@H](C(=O)O)[C@@H](OC(=O)/C=C/c1ccc(O)c(O)c1)C(=O)O [Chicoric acid] |  | 8 |
| O=c1ccc2cc(O)c(O)cc2o1 [Esculetin] | 35.1 |  |
| C/C=C(/C)C(=O)O[C@H]1[C@@H](OC(C)=O)c2c(ccc3ccc(=O)oc23)OC1(C)C [Praeruptorin A] | 19.1 |  |
| CO[C@@H]1[C@H](O)[C@@H](CO)O[C@H]1n1ccc(=O)[nH]c1=O [2′-O-Methyluridine] | 20.9 |  |
| CSCCC(NC(C)=O)C(=O)O (racemic) [N-Acetyl-DL-methionine] | 32.7 |  |
